# Compound activity (PubChem BioAssay)
# SW480 rereplic – induces DNA re-replication in SW480 colon adenocarcinoma cells. SW480 DNA re-replication, Hoechst DNA content imaging, 48 h. Potency, µM (highest dose often 46.1 µM), for inactives: at the top dose re-replication activation, hits mostly activators. 1.8% of 340,000 active. AID 624297; further: % of control where 0% means no effect; nearly all actives have a fitted effect of over 55% in size
#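 Per well, 250 cells were exposed to pinned compound for 48 hr. Nuclear DNA was visualised with Hoechst (40 min, 37 C) and total object intensity recorded by fluorescence scanning.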
# ELG1 DNA repair – ELG1-dependent DNA repair inhibition | HEK293T ELG1-luciferase reporter, luminescence, 16 h; DNA damage induced by 5-fluorouridine | 2.3% of 330,000 active | Potency, µM (series often up to 46.1 µM), for the others: top-dose activity change, negative = inhibition, hits mostly inhibitors; further: on the % scale 0 is the no-effect control and ±100 the full control effect; nearly all actives have a fitted effect of over 55% in size
#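 Quantitative HTS, concentration-response format. 2,000 cells/well co-treated with 5-fluorouridine and compound, 16 hr in 5% CO2 at 37 °C; ONE-Glo luminescence read after 30 min.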
# VP16 counter – Gal4-VP16 reporter inhibition counter-screen | 3.5% of 310,000 active | Potency, µM (top dose mostly 53.6 µM), for inactives: top-dose activity, negative = inhibition, hits mostly inhibitors | AID 2546 | Drosophila S2 Gal4-VP16 UAS-luciferase, luminescence, 20 h;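 further: Gal4-VP16 expression switched on by copper sulfate through the metallothionein promoter; on the % scale 0 is the no-effect control and ±100 the full control effect; nearly all actives have a fitted effect of over 50% in size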
# MCF10A rerep – DNA re-replication induction in MCF 10a cells. MCF 10A DNA re-replication, Hoechst nuclear intensity, 48 h. Potency, µM (titrated, usually from 46.1 µM), for inactives: at the top dose activity, positive = re-replication, actives largely listed as activators. 2.9% of 350,000 active. AID 624296; further: % of control where 0% means no effect; nearly all actives have a fitted effect of over 50% in size
# RORgamma inh – ROR gamma (mouse) transcription inhibition. AID 2551. 5.4% of 310,000 active. Potency, µM (highest dose often 53.6 µM), without a hit: at the top dose activity change, negative = inhibition, actives largely listed as inhibitors. Drosophila S2 Gal4-RORgamma UAS-luciferase reporter, 20 h; further: on the % scale 0 is the no-effect control and ±100 the full control effect; nearly all actives have a fitted effect of over 60% in size
# Target sequence (P51450 whole entry, looked up, the tested form may be a part): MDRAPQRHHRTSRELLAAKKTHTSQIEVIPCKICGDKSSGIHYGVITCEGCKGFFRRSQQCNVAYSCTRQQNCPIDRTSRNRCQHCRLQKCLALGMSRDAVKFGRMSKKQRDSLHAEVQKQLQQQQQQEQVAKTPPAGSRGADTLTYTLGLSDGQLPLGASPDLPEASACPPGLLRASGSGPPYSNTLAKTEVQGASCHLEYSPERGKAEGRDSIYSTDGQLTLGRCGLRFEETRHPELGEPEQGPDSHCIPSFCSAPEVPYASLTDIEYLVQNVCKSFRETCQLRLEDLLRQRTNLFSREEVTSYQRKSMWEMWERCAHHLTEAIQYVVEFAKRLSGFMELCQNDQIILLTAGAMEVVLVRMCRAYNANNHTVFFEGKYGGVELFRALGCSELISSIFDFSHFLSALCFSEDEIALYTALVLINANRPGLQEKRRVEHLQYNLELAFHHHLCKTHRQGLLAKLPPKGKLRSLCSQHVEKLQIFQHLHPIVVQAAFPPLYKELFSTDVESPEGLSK
#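 Stable Schneider cell line, Gal4 DNA-binding domain fused to ROR gamma, UAS-luciferase. Cmpd 1 hr RT → CuSO4 700 uM final → 20 hr RT → luciferase reagent 10 min → luminescence.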
# Active calls of the source: *; i = inactive; ? = inconclusive; / = no result shown; [ ] = dose if it differs, or a comment. The list is not random: actives were taken first. Their share in the collection is about 10%. The call rests on the fitted dose curve; in most records, active means well fitted curve in the direction sought with a large enough effect; inconclusive means small, poorly fitted or top-dose-only effect, or another doubt; inactive means no such curve, though single readings can be large; an effect the other way counts as inactive or inconclusive. Potency means the concentration at half of the fitted maximal effect.
SMILES,SW480 rereplic,ELG1 DNA repair,VP16 counter,MCF10A rerep,RORgamma inh
C=CCn1c(=O)c2c(nc(-n3nc(C)cc3C)n2C)n(C)c1=O,-9%,-4%,-4%,8%,-33%
O=C(Nc1ccc2nc3n(c(=O)c2c1)CCCCC3)c1c(F)ccc([N+](=O)[O-])c1F,1.3µM*,?,7.9µM*,?,-94%
CCn1c(-c2ccccc2SC)n[nH]c1=S,25%,-5%,-11%,-41%,14µM*
COc1ccc2c(c1)c1ccc3c(c1n2C)C(=O)C=CC3=O,-5%,-10%,13µM*,?,22µM*
CCCCNC(=O)CSc1nc2ccc(N3CCOCC3)cc2c(=O)n1Cc1ccc(OC)cc1,-3%,?,-2%,?,?
NC(=O)/C=C\C(=O)Nc1cccc(C(F)(F)F)c1,1%,-24%,13µM*,15%,?
Cc1cc(/C=N/n2cnnc2)c(C)n1-c1ccc(Cl)cc1,2%,6%,-14%,17%,23%
O=C(N/N=C/C1CCCCC1)c1cc(Cl)ccc1O,0%,-17%,-14%,-2%,13µM*
CC1=C(C(=O)N2CCCC(N3CCN(c4ccccc4F)CC3)C2)OCCO1 (stereo not given),-2%,-2%,9%,-1%,2%
CN1/C(=C\C(=O)COC(=O)c2ccco2)C(C)(C)c2ccccc21,-45%,7%,0%,-9%[9.22 µM],22%
CN(C)CCNC(NC(=O)c1cccs1)C(Cl)(Cl)Cl (stereo not given),-3%,4%,-3%,-1%,-18%
O=C(c1cnc(N2CCN(c3ncccn3)CC2)c2ccccc12)N1CCN(c2ccccn2)CC1,-7%,?,-6%,?,?
COc1ccc(CCNC(=S)Nc2ccc(C(C)C)cc2)cc1,5%,-17%,?,?,2.5µM*
O=C(c1cc(F)ccc1F)C1CCCN(C(=O)CCN2CCCCO2)C1 (stereo not given),4%,21%,3%,-3%,30%
Cc1cccc(N2C(=O)C=CC2=O)c1,?,/,/,21µM*,/
CC(C)c1cccc(C(C)C)c1NC(=O)COC(=O)C1CCC1,?,0%,/,2%,/
Cc1ccnc(NC(=O)c2ccc([N+](=O)[O-])o2)c1,5.8µM*,15%,?,4.1µM*,?
Cc1ccccc1OCC(=O)OCC(=O)NCCNC(=O)COC(=O)COc1ccccc1C,5%,14%,/,-2%,/
CC(=O)Nc1sc2c(c1-c1nc3ccccc3s1)CCN(C(C)C)C2,21µM*,?,11µM*,?,8.9µM*
CN1C(=O)c2cccc3c(S(=O)(=O)NCCc4ccccc4)ccc1c23,?,3%,-14%,23µM*,?
CN(CC1CCOCC1)C(=O)CC1C(=O)NCCN1CC1CCCCC1 (stereo not given),0%,-7%,9%,7%,5%
O=C(COC(=O)c1ccc2ccccc2n1)Nc1cccc(S(=O)(=O)NC2=NCCCCC2)c1,-14%,12%,0%,3%,26%
CCOC(=O)C(O)(NC(=O)c1cccnc1)C(F)(F)F (stereo not given),1%,7%,-2%,-6%,4%
CCOC(=O)c1ccc(NC(=O)CCc2nc(-c3ccc(C)cc3)no2)cc1,9%,15%,7.9µM*,15µM*,?
O=C(N/N=C/c1cccs1)c1ccc(-n2cccc2)cc1,1%,5%,11µM*,-2%,6.3µM*
SMILES,SW480 rereplic,ELG1 DNA repair,VP16 counter,MCF10A rerep,RORgamma inh
COc1ccc(S(=O)(=O)N2CCOCC2)cc1NC(=O)COC(=O)c1ccc([N+](=O)[O-])s1,3%,23µM*,/,4%,/
CN(CC(=O)Nc1ccccc1Br)C(=O)c1cc(Cl)nc2ccccc12,-13%,-1%,/,18%,/
COc1ccc(-c2nc(=S)[nH][nH]2)cc1OC,18%,14%,-6%,1%,-37%
CC(C)CC(=O)Nc1ccc2c(c1)nc(CCN1CCOCC1)n2C,-17%,11%,-1%,-5%,17%
CCN(CC(=O)Nc1ccc(OC)cc1)C(=O)c1cc(-c2cccs2)nn1-c1ccccc1,-4%,?,/,?,/
OCCC1CN(CC2CC2)CCN1Cc1ccc(F)c(F)c1 (stereo not given),4%,-3%,2%,0%,-6%
O=C(c1ccc2c(=O)n(C3CCCC3)c(=S)[nH]c2c1)N1CCc2ccccc21,-1%,-3%,3.2µM*,0%,1µM*
CC1=C(C(=O)Nc2cccc(F)c2)C(c2ccsc2)C2=C(CC(C)(C)CC2=O)N1 (stereo not given),/,?,-17%,5.8µM*,-25%
Cc1ccccc1NC(=O)CSc1nc2c(c(-c3ccco3)c1C#N)CCCC2,0%,5%,0%,4%,?
CN(C(=O)c1c(O)c2ccccc2n(C)c1=O)c1ccccc1,6%,/,-3%,-4%,7%
CCC(CC)C(=O)c1c[nH]c(C(=O)NCc2ccccn2)c1,5%,-3%,-2%,-8%,-4%
CCOc1ccc(-n2c(O)c(/C=N/NC(=O)C3COc4ccccc4O3)c3ccccc3c2=O)cc1 (stereo not given),17%,?,4.5µM*,?,3.2µM*
COc1cc([N+](=O)[O-])ccc1NC(=O)N1CCCCCC1,-5%,?,?,-15%,13µM*
Cc1ccc(CNS(=O)(=O)c2cccc3nsnc23)cc1,-2%,-14%,1%,8%,2%
COc1ccccc1-c1cc(C(F)(F)F)nc(N2CCCC2)n1,18%,17%,-8%,26µM*,13%
Cc1ccccc1Cn1c(CN2CCc3ccccc3C2)nc2c1c(=O)n(C)c(=O)n2C,2%,13µM*,-13%,15%,-1%
CCOC(=O)c1[nH]c2cc3c(cc2c1NC(=O)CN1CCCC1)OCO3,-6%[9.22 µM],7%,-7%,-1%,1%
Nc1n[nH]c(=S)n1-c1ccc(Cl)cc1,6%,0%,-19%,19%,-9%
C=CCN(c1ccccc1)S(=O)(=O)c1cccc(C(=O)Nc2ccncc2)c1,1%,?,/,14%,/
Cc1cccc(NS(=O)(=O)c2ccc3oc(=O)ccc3c2)c1C,11%,12%,-7%,-4%,?
Cc1csc(NC(=O)CCCSc2nc3ccccc3s2)n1,-4%,?,2µM*,18µM*,32µM*
COCCNC(=O)c1c(N)n(-c2ccccc2)c2nc3ccccc3nc12,21µM*,?,-22%,?,1%
COc1cc(C(=O)Oc2cccc(/C=N/NC(=O)c3cc(C)[nH]n3)c2)cc(OC)c1OC,1%,-18%,-5%,3%,37%
